Eight compounds from PubChem BioAssay (NCI) can be followed below.

Test systems include EKVX NSCLC; SN12C renal; UO-31 renal; TK-10 renal; ACHN renal; CAKI-1 renal; A498 renal; CCRF-CEM leukemia; MOLT-4 leukemia; SR leukemia; RPMI-8226 leukemia; OVCAR-8 ovarian; OVCAR-5 ovarian; OVCAR-4 ovarian; SK-OV-3 ovarian; IGROV1 ovarian; OVCAR-3 ovarian; NCI/ADR-RES ovarian.
Holding throughout (experiment): NCI-60 one-dose screen, 48 h (100 = growth as untreated, 0 = no growth, -100 = all killed)
Conditions in all cases: 10 µM unless noted

Molecules are shown by their SMILES. This is part of a sample that, as a whole, favours compounds with a hit. Of some 83,000 tested, about 20% had one in any assay.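 Interpretation: 100, growth as untreated; towards 0, rising growth inhibition; 0, no net growth; 0 to -100, cell death. Compounds scoring below 10 were considered active.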 A number with no mark means an inactive call. The source made the active and inactive calls.

Turning to `COc1ccc2c(OCc3nnc4ccc(-c5ccccc5)nn34)ccnc2c1`, the growth is 104% [2.5 µM] in the assay on EKVX NSCLC; 104% [2.5 µM] with SN12C renal; 74.6% [2.5 µM] in the assay on UO-31 renal; 93.7% [2.5 µM] in the assay with TK-10 renal; 97.2% [2.5 µM] with ACHN renal; 74.6% [2.5 µM] in the assay on CAKI-1 renal. Besides, the growth with A498 renal is 89.1% [2.5 µM]; in the assay with CCRF-CEM leukemia it was 102% [2.5 µM]; in the assay with MOLT-4 leukemia, 72.7% [2.5 µM]; with SR leukemia, 80.9% [2.5 µM]; in the assay on RPMI-8226 leukemia it was 104% [2.5 µM]; with OVCAR-8 ovarian, 102% [2.5 µM]. Moreover, the growth with OVCAR-5 ovarian is 87.3% [2.5 µM]; with OVCAR-4 ovarian it was 100% [2.5 µM]; with SK-OV-3 ovarian, 73.3% [2.5 µM]; in the assay on IGROV1 ovarian, 106% [2.5 µM]; in the assay with OVCAR-3 ovarian it was 110% [2.5 µM]; in the assay on NCI/ADR-RES ovarian, 76.3% [2.5 µM].

Regarding `CC(=O)c1cnc2ccc(-c3cc(Cl)c(O)c(Cl)c3)nc2c1NC1CCC(CN(C)C)CC1` (centres undefined), the growth in the assay with EKVX NSCLC was -15.9% [2.5 µM] (active); in the assay on SN12C renal, -7.95% [2.5 µM] (active); in the assay on UO-31 renal it was -33.1% [2.5 µM] (active); in the assay with TK-10 renal, -59.7% [2.5 µM] (active); with ACHN renal, -0.784% [2.5 µM] (active); in the assay with CAKI-1 renal it was -49.4% [2.5 µM] (active). For the same compound, the growth with A498 renal was -88% [2.5 µM] (active); in the assay with CCRF-CEM leukemia it was 1.45% [2.5 µM] (active); in the assay with MOLT-4 leukemia, -36.4% [2.5 µM] (active); with SR leukemia it was -16% [2.5 µM] (active); in the assay on RPMI-8226 leukemia it was -24.3% [2.5 µM] (active); with OVCAR-8 ovarian it was -22.9% [2.5 µM] (active). Also, the growth with OVCAR-5 ovarian is 2.38% [2.5 µM] (active); in the assay with OVCAR-4 ovarian, -9.08% [2.5 µM] (active); in the assay on SK-OV-3 ovarian, -32.6% [2.5 µM] (active); with IGROV1 ovarian, -17.3% [2.5 µM] (active); with OVCAR-3 ovarian it was 2.02% [2.5 µM] (active); in the assay with NCI/ADR-RES ovarian, -13.7% [2.5 µM] (active).

As to `COc1cc2ncnc(Nc3ccc(F)c(Cl)c3)c2cc1NC(=O)/C=C/CN1CCCCC1`, the growth is -40.3% (active) in the assay on EKVX NSCLC; -76.1% (active) with SN12C renal; -90.2% (active) in the assay with UO-31 renal; -88.8% (active) with TK-10 renal; -97.9% (active) in the assay on ACHN renal; -85.4% (active) with CAKI-1 renal. The growth in the assay with A498 renal is -80.4% (active); with CCRF-CEM leukemia, 6.37% (active); in the assay on MOLT-4 leukemia, -13.1% (active); in the assay on SR leukemia, -14.5% (active); with RPMI-8226 leukemia, -31.2% (active); in the assay with OVCAR-8 ovarian, -38.2% (active). In addition, the growth in the assay on OVCAR-5 ovarian is -22% (active); in the assay with OVCAR-4 ovarian, -57.5% (active); in the assay with SK-OV-3 ovarian, -93.5% (active); with IGROV1 ovarian, -47.7% (active); with OVCAR-3 ovarian, -83.2% (active); in the assay with NCI/ADR-RES ovarian, -55% (active).

Consider `O=C(Nc1ccc(-c2ccnc(Nc3ccc(N4CCOCC4)cc3)n2)cc1)[C@@H]1CCCN1`, for which the growth was 71.7% in the assay on EKVX NSCLC; 45.6% in the assay on SN12C renal; 26.5% in the assay on UO-31 renal; 71.6% in the assay on TK-10 renal; 44.1% with ACHN renal; 29.9% in the assay on CAKI-1 renal. Moreover, the growth in the assay with A498 renal is 26.2%; in the assay on CCRF-CEM leukemia it was 28.1%; with MOLT-4 leukemia it was 21.7%; in the assay on SR leukemia, 4.92% (active); in the assay on RPMI-8226 leukemia it was 57%; with OVCAR-8 ovarian, 72.2%. Also, the growth with OVCAR-5 ovarian is 76.8%; in the assay with OVCAR-4 ovarian it was 71.4%; in the assay on SK-OV-3 ovarian, 42.6%; in the assay with IGROV1 ovarian, 60.8%; with OVCAR-3 ovarian, 76.5%; with NCI/ADR-RES ovarian, 87.3%.

Regarding `Nc1ncnc2c1c(-c1cccc(OCc3ccccc3)c1)cn2C1CC(CN2CCC2)C1` (centres undefined), the growth in the assay on EKVX NSCLC is 30.1%; with SN12C renal, 35.5%; with UO-31 renal, -66.6% (active); with TK-10 renal, 28.4%; with ACHN renal, 18.7%; with CAKI-1 renal, 7.5% (active). The growth with A498 renal was -1.47% (active); in the assay on CCRF-CEM leukemia, 5.52% (active); in the assay on MOLT-4 leukemia, -14.5% (active); in the assay with SR leukemia, -17.7% (active); in the assay on RPMI-8226 leukemia, -24% (active); with OVCAR-8 ovarian it was 34.9%. The growth in the assay with OVCAR-5 ovarian is 36%; with OVCAR-4 ovarian, 57.4%; in the assay with SK-OV-3 ovarian, 40.2%; in the assay with IGROV1 ovarian, 22.4%; in the assay on OVCAR-3 ovarian, 58.8%; in the assay with NCI/ADR-RES ovarian, 35.4%.

With `C/C(=C(/c1ccc(Cl)cc1)c1ccc(OCCN2CCCC2)cc1)c1ccccc1`, the growth is 55.2% in the assay on EKVX NSCLC; 80.8% with SN12C renal; 63% with UO-31 renal; 87.7% in the assay with TK-10 renal; 82.9% in the assay with ACHN renal; 81.8% in the assay on CAKI-1 renal. Moreover, the growth in the assay with A498 renal is 77.6%; in the assay on CCRF-CEM leukemia, 59.2%; with MOLT-4 leukemia it was 68.7%; with SR leukemia it was 7.27% (active); in the assay with RPMI-8226 leukemia, 42.8%; in the assay with OVCAR-8 ovarian, 88.1%. Moreover, the growth was 64.7% in the assay on OVCAR-5 ovarian; 91.7% with OVCAR-4 ovarian; 121% with SK-OV-3 ovarian; 65.9% in the assay on IGROV1 ovarian; 91.8% with OVCAR-3 ovarian; 77.6% in the assay with NCI/ADR-RES ovarian.

Regarding `Cn1c(=O)c(F)c(Nc2ccc(I)cc2F)c2c(=O)n(C[C@@H](O)CO)cnc21`, the growth was 46.6% in the assay on EKVX NSCLC; 40.1% in the assay on SN12C renal; 22.8% in the assay on UO-31 renal; 41.2% in the assay on TK-10 renal; 50.7% in the assay on ACHN renal; 41.7% with CAKI-1 renal. Further, the growth was -30.7% (active) in the assay with A498 renal; 66.8% in the assay with CCRF-CEM leukemia; 73.7% with MOLT-4 leukemia; 52.4% in the assay with SR leukemia; 61.2% in the assay on RPMI-8226 leukemia; 43.9% with OVCAR-8 ovarian. For the same compound, the growth in the assay on OVCAR-5 ovarian is 6.95% (active); in the assay on OVCAR-4 ovarian, 55.8%; in the assay on SK-OV-3 ovarian, 44.8%; in the assay on IGROV1 ovarian, 10.5%; in the assay with OVCAR-3 ovarian, 86.9%; in the assay with NCI/ADR-RES ovarian it was 60.6%.

For `COc1ccc(/C(C)=C(\c2ccc(Cl)cc2)c2ccc(OCCN3CCCCCC3)cc2)cc1`, the growth with EKVX NSCLC was 56.7%; with SN12C renal it was 55.3%; with UO-31 renal it was 46%; with TK-10 renal, 73.8%; in the assay with ACHN renal, 67.3%; with CAKI-1 renal, 66.6%. For the same compound, the growth is 78.4% with A498 renal; 43.9% in the assay on CCRF-CEM leukemia; 40.2% in the assay on MOLT-4 leukemia; 1.94% (active) in the assay on SR leukemia; 51.2% in the assay on RPMI-8226 leukemia; 69.1% with OVCAR-8 ovarian. The growth was 74.3% in the assay on OVCAR-5 ovarian; 56.4% in the assay with OVCAR-4 ovarian; 55.7% with SK-OV-3 ovarian; 67.1% in the assay on IGROV1 ovarian; 58.2% with OVCAR-3 ovarian; 82.8% in the assay on NCI/ADR-RES ovarian.
